Data as given in the supplement of paper PMC10849652.
Of roughly 7,900 targets only a part is listed; those with a hit were picked by preference. About 0.6% of all pairs of compound and target were hits. A number with no mark means an inactive call.

Columns and labels:
Assay in all cases: log2 fold change, soluble protein after heating vs DMSO (PISA); higher = thermal stabilisation; K562 cells, 10 uM, 30 min; active = over 0.2 and 3.5 SD of the protein, either way, in both replicates (recomputed)
[1] = compound: CC[C@@H]1C(=O)N(C)c2cnc(Nc3ccc(C(=O)NC4CCN(C)CC4)cc3OC)nc2N1C1CCCC1
Method in brief: (§1)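 Thermal stability values are relative to control samples and come from duplicates. They are expressed as log2 fold changes. For measurement, K562 cells (2×10^6 cells/mL) received 10 μM compound for 30 min, and aliquots were heated for 3 min over 48°C-58°C, pooled, and extracted at 4°C in PBS with 0.5% NP-40. Soluble protein, the supernatant after 21,000xg for 90 min, was quantified by TMTpro 16plex LC-MS/MS with equalised channel sums.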

volasertib = compound: CC[C@@H]1C(=O)N(C)c2cnc(Nc3ccc(C(=O)N[C@H]4CC[C@H](N5CCN(CC6CC6)CC5)CC4)cc3OC)nc2N1C(C)C [volasertib]
Method in brief: as §1

[2] = compound: CC[C@H](C)N1C=C(C2=C(C=C(C=C21)C3=CN=C(C=C3)N4CCNCC4)C(=O)NCC5=C(C=C(NC5=O)C)C)C
Method in brief: as §1

epoxomicin = compound: CC[C@H](C)[C@@H](C(=O)N[C@@H]([C@@H](C)O)C(=O)N[C@@H](CC(C)C)C(=O)[C@]1(CO1)C)NC(=O)[C@H]([C@@H](C)CC)N(C)C(=O)C [epoxomicin]
Method in brief: as §1

[3] = compound: CCn1c(C(=O)N(C2CC2)C2CC2)cc2c3c(ncn3C)c(Nc3cc(C)n(C)n3)nc21
Method in brief: as §1

[4] = compound: CCn1cc(-c2ccnc3[nH]c(-c4cccc(CN(C)C)c4)cc23)c(-c2ccc(NC(=O)N(C)C)cc2)n1
Method in brief: as §1

[5] = compound: CN(C)CC(=O)Nc1ccc2[nH]c(=O)c3ccccc3c2c1
Method in brief: as §1

rosiglitazone = compound: CN(CCOC1=CC=C(C=C1)C[C@H]2C(=O)NC(=O)S2)C3=CC=CC=N3 (racemic) [rosiglitazone]
Method in brief: as §1

[6] = compound: CN1C2=C(C3=C1C(=O)N(N=C3)CC4=CC(=CC=C4)N)SC(=C2)S(=O)C
Method in brief: as §1

[7] = compound: CN1CCC(CNc2ccc3ncc(-c4cccc(OC(F)(F)F)c4)n3n2)CC1
Method in brief: as §1

saracatinib = compound: CN1CCN(CCOc2cc(OC3CCOCC3)c3c(Nc4c(Cl)ccc5c4OCO5)ncnc3c2)CC1 [saracatinib]
Method in brief: as §1

sotrastaurin = compound: CN1CCN(c2nc(C3=C(c4c[nH]c5ccccc45)C(=O)NC3=O)c3ccccc3n2)CC1 [sotrastaurin]
Method in brief: as §1

alvocidib = compound: CN1CC[C@H](c2c(O)cc(O)c3c(=O)cc(-c4ccccc4Cl)oc23)[C@H](O)C1 [alvocidib]
Method in brief: as §1

Tubastatin A = compound: CN1CCc2c(c3ccccc3n2Cc2ccc(C(=O)NO)cc2)C1 [Tubastatin A]
Method in brief: as §1

[8] = compound: CNC(=O)C1=CC=CC=C1NC2=NC(=NC=C2Cl)NC3=C(C=C(C=C3)N4CCOCC4)OC
Method in brief: as §1

defactinib = compound: CNC(=O)c1ccc(Nc2ncc(C(F)(F)F)c(NCc3nccnc3N(C)S(C)(=O)=O)n2)cc1 [defactinib]
Method in brief: as §1

rucaparib = compound: CNCc1ccc(-c2[nH]c3cc(F)cc4c3c2CCNC4=O)cc1 [rucaparib]
Method in brief: as §1

[9] = compound: CNc1nc(-c2ccc3c(N)n[nH]c3c2)cc(N2C[C@@H](C(=O)NC3CCCCC3)CC[C@H]2C)n1
Method in brief: as §1

encorafenib = compound: COC(=O)N[C@@H](C)CNc1nccc(-c2cn(C(C)C)nc2-c2cc(Cl)cc(NS(C)(=O)=O)c2F)n1 [encorafenib]
Method in brief: as §1

[10] = compound: COC(=O)[C@H](CCSC)NC(=O)C1=C(C=C(C=C1)NC[C@H](CS)N)C2=CC=CC=C2
Method in brief: as §1

UniProt Q93084, sequence (Q93084 whole entry, looked up): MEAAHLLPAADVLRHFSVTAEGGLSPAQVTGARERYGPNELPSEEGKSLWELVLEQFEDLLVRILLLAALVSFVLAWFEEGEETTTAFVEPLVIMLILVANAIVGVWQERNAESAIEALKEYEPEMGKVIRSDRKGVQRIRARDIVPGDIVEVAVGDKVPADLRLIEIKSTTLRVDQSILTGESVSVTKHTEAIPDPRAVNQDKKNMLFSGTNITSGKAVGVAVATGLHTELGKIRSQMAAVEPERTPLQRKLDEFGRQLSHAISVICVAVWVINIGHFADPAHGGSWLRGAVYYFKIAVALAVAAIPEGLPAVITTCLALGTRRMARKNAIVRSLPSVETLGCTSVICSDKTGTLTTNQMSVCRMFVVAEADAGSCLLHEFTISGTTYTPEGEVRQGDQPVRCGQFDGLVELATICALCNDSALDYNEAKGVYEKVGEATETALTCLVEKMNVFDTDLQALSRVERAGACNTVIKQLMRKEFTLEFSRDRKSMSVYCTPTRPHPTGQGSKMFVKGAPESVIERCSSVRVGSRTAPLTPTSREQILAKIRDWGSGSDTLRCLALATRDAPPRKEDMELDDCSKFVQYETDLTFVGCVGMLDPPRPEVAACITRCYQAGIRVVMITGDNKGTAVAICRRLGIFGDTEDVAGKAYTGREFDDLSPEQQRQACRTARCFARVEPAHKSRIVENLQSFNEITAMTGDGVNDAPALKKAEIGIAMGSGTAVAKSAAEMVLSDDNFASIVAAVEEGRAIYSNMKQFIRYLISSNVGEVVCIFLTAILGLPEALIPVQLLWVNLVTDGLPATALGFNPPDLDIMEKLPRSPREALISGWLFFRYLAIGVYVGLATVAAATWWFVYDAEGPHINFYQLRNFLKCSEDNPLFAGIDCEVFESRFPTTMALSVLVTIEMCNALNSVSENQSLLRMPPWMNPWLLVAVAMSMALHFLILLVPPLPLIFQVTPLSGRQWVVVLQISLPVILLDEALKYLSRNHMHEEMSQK
UniProt Q9NYF8, sequence (Q9NYF8 whole entry, looked up): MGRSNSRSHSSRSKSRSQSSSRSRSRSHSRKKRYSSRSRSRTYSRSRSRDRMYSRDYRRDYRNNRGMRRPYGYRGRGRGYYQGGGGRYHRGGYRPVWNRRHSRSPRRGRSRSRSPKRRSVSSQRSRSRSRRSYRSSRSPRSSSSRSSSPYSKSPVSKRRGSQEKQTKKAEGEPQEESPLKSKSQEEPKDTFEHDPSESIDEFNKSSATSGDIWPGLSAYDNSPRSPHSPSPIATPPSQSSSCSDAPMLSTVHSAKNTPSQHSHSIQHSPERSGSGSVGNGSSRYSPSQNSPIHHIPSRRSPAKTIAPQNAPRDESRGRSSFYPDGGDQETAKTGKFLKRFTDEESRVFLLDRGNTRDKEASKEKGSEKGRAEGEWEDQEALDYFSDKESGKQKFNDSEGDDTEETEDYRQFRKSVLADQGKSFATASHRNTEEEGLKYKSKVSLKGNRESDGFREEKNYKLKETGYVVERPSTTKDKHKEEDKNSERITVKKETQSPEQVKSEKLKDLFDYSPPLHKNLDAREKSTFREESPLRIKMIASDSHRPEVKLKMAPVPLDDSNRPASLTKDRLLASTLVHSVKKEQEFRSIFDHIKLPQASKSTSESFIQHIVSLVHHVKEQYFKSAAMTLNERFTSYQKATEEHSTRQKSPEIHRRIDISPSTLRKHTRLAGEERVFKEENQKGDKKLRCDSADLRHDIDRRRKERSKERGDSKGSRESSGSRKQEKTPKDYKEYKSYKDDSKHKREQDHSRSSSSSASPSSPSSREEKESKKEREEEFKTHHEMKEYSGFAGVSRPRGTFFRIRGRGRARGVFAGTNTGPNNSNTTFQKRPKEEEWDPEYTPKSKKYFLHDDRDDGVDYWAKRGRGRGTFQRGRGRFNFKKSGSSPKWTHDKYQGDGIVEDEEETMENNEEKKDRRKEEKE
UniProt Q10589, sequence (Q10589 whole entry, looked up): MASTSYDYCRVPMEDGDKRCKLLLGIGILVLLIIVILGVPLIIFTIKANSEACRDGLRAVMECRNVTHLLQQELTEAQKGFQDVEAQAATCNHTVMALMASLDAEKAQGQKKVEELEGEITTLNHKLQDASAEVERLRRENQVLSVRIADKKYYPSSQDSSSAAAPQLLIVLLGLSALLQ
UniProt O00116, sequence (O00116 whole entry, looked up): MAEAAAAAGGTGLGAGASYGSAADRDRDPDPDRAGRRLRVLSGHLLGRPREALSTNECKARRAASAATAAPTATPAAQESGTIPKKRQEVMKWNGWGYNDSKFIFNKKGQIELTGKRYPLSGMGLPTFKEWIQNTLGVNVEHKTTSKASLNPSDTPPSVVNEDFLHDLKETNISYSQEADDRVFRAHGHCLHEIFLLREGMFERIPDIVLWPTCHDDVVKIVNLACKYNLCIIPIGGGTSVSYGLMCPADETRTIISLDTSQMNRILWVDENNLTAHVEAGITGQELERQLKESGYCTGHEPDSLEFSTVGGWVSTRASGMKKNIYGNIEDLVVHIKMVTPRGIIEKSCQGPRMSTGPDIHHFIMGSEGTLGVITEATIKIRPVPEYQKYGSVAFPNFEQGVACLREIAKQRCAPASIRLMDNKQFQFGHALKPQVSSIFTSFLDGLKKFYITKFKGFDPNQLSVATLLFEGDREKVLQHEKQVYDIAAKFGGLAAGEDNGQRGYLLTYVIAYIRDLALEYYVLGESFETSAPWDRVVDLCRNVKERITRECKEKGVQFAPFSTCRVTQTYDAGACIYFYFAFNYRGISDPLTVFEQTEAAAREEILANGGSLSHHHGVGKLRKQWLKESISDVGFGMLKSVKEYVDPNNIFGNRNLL
UniProt P31939, sequence (P31939 whole entry, looked up): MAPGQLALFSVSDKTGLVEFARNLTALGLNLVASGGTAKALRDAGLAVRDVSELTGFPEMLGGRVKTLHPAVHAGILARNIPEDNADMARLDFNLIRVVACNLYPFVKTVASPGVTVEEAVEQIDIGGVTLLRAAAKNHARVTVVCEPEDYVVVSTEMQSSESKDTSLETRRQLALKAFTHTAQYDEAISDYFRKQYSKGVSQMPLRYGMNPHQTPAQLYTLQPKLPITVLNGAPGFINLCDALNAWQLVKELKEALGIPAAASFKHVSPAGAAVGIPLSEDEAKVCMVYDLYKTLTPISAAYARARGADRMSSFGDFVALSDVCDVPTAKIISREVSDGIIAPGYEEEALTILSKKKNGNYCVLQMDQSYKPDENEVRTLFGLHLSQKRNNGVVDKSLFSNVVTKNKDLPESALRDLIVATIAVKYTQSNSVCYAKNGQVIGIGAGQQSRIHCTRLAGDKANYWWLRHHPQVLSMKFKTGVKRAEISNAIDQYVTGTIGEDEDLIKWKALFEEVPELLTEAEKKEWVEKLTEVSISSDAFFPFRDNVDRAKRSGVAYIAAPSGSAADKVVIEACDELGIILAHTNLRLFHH
UniProt Q9NP58, sequence (Q9NP58 whole entry, looked up): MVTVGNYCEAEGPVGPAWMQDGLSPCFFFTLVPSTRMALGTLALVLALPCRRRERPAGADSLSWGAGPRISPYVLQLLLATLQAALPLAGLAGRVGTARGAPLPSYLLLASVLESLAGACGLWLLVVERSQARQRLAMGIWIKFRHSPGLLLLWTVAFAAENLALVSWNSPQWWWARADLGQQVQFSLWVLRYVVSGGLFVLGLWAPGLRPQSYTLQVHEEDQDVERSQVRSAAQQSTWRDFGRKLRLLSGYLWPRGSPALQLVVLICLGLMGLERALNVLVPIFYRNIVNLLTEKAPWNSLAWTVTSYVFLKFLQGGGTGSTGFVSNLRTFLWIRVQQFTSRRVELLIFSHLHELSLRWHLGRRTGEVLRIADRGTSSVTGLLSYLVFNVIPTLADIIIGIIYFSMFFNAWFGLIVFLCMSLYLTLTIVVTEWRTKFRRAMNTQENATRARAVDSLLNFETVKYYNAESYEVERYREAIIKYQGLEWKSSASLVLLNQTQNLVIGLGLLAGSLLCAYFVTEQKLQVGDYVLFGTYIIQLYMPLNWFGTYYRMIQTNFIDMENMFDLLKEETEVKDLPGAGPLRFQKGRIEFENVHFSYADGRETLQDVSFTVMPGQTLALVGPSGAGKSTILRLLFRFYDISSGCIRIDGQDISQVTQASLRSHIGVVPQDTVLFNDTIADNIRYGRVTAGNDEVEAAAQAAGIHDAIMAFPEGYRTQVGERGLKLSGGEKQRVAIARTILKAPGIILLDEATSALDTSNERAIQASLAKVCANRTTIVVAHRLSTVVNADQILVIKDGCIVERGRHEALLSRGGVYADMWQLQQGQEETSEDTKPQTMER
UniProt P30837, sequence (P30837 whole entry, looked up): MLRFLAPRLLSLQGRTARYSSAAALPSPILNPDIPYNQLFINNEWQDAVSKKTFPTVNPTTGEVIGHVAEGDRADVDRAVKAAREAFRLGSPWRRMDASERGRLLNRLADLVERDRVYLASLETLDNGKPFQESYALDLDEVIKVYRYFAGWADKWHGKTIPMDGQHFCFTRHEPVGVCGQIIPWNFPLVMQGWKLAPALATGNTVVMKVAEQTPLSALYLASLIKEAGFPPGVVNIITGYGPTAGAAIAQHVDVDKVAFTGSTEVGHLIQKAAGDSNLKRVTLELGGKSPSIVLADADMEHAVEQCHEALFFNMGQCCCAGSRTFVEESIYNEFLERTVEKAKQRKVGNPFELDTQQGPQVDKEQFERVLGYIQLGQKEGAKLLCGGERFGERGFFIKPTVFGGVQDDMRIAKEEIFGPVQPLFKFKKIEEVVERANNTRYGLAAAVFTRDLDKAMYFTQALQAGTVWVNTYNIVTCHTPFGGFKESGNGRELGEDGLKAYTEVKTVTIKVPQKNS
UniProt P24666, sequence (P24666 whole entry, looked up): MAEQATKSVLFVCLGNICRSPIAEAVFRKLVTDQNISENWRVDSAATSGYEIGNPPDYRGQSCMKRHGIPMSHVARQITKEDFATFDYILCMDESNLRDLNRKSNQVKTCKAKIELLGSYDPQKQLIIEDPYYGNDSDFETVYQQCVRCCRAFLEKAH

Target | log2 fold change [1] | log2 fold change (volasertib) | log2 fold change [2] | log2 fold change (epoxomicin) | log2 fold change [3] | log2 fold change [4] | log2 fold change [5] | log2 fold change (rosiglitazone) | log2 fold change [6] | log2 fold change [7] | log2 fold change (saracatinib) | log2 fold change (sotrastaurin) | log2 fold change (alvocidib) | log2 fold change (Tubastatin A) | log2 fold change [8] | log2 fold change (defactinib) | log2 fold change (rucaparib) | log2 fold change [9] | log2 fold change (encorafenib) | log2 fold change [10]
ATP13A3 (UniProt Q9H7F0) | -0.085 | 0.077 | 0.016 | 0 | -0.014 | -0.022 | -0.012 | 0.128 | -0.011 | -0.401 (active) | -0.029 | 0.048 | -0.159 | 0.002 | -0.005 | -0.014 | 0.091 | 0.013 | 0.037 | 0.037
AP2A2 isoform 2 (UniProt O94973) | 0.026 | -0.021 | 0 | 0.048 | 0.01 | -0.012 | 0 | 0.012 | 0.008 | 0.089 | 0.006 | -0.028 | 0.052 | 0.022 | 0.022 | -0.006 | 0.077 | -0.053 | -0.002 | -0.008
BYSL (UniProt Q13895) | -0.009 | -0.113 | 0.072 | 0.118 | -0.077 | 0.053 | 0.079 | 0.045 | 0.09 | 0.053 | -0.042 | -0.101 | -0.03 | 0.136 | 0.034 | -0.004 | -0.004 | 0.094 | 0.034 | -0.073
ACP1 isoform 2 (UniProt P24666) | 0.034 | 0.055 | 0.063 | 0.012 | -0.1 | -0.083 | 0.05 | 0.027 | 0.014 | -0.07 | -0.175 | -0.11 | 0.013 | 0.111 | 0.038 | -0.047 | 0.019 | 0.059 | 0.064 | 0.024
BCLAF1 (UniProt Q9NYF8) | -0.089 | -0.08 | 0.024 | -0.027 | -0.016 | -0.002 | 0.099 | 0.018 | -0.015 | 0.024 | -0.033 | 0.039 | -0.271 | 0.184 | -0.275 | -0.382 | 0.017 | -0.057 | 0.013 | -0.028
ATIC (UniProt P31939) | -0.032 | 0.021 | 0.029 | 0.04 | -0.011 | -0.016 | 0.023 | -0.012 | -0.123 | 0.029 | -0.013 | -0.001 | -0.064 | 0.008 | 0.087 | -0.059 | -0.05 | 0.044 | -0.011 | -0.028
ALDH1B1 (UniProt P30837) | -0.036 | 0.05 | -0.005 | 0.032 | -0.05 | -0.113 | 0.001 | 0.048 | -0.095 | 0.058 | -0.015 | 0.001 | -0.093 | 0.014 | 0.002 | -0.055 | -0.015 | 0.062 | 0.013 | -0.042
AGPS (UniProt O00116) | -0.005 | -0.021 | 0.002 | 0.031 | 0.018 | -0.102 | 0.039 | 0.055 | -0.09 | -0.212 (active) | -0.01 | 0.018 | -0.058 | -0.011 | 0.032 | -0.039 | -0.017 | 0.047 | 0.009 | -0.042
BAP1 (UniProt Q92560) | -0.037 | 0.13 | 0 | -0.092 | -0.019 | 0.101 | -0.093 | 0.021 | 0.047 | 0.055 | -0.091 | 0.089 | 0.053 | 0.042 | -0.1 | 0.09 | 0.037 | 0.061 | 0.014 | -0.017
BZW2 (UniProt Q9Y6E2) | -0.193 | -0.367 (active) | 0.042 | 0.043 | -0.019 | -0.016 | 0.02 | 0.046 | -0.037 | -0.298 (active) | -0.007 | -0.032 | -0.086 | -0.004 | -0.006 | -0.057 | -0.022 | 0.001 | 0.058 | -0.026
ATP2A3 isoform 2 (UniProt Q93084) | -0.142 | -0.208 | 0.046 | 0.06 | 0.014 | -0.047 | -0.028 | 0.009 | -0.016 | 0.028 | 0.058 | -0.007 | -0.021 | -0.022 | -0.026 | -0.021 | -0.04 | 0.033 | 0.027 | 0.002
BRD8 (UniProt Q9H0E9) | 0.038 | -0.044 | -0.013 | 0.039 | 0.035 | 0.043 | -0.044 | 0.003 | 0.025 | -0.063 | 0.004 | -0.001 | 0.004 | -0.097 | -0.017 | -0.047 | -0.012 | -0.08 | -0.027 | -0.009
BST2 (UniProt Q10589) | 0.091 | 0.206 | -0.062 | -0.025 | -0.003 | 0.045 | -0.008 | -0.055 | 0 | 0.223 (active) | 0.003 | -0.097 | -0.005 | -0.055 | -0.063 | 0.03 | -0.008 | -0.07 | 0 | 0.012
ACADM isoform 2 (UniProt P11310) | -0.045 | -0.03 | -0.015 | 0.015 | 0.014 | -0.042 | -0.024 | 0.008 | -0.078 | -0.011 | 0.031 | 0.274 (active) | -0.006 | -0.03 | 0.019 | -0.016 | -0.024 | 0.083 | -0.016 | 0.004
ABCB6 (UniProt Q9NP58) | -0.131 | -0.051 | 0.001 | -0.009 | 0 | -0.019 | 0.061 | 0.027 | -0.053 | -0.123 | 0.073 | 0.01 | -0.064 | -0.017 | -0.013 | -0.031 | -0.034 | 0.003 | 0.055 | -0.017
AIFM2 (UniProt Q9BRQ8) | 0.002 | -0.035 | -0.058 | -0.035 | -0.025 | -0.017 | 0.003 | 0.001 | -0.069 | 0.068 | 0.017 | 0.08 | -0.02 | -0.026 | -0.016 | -0.029 | 0.011 | 0.003 | -0.017 | -0.01
